Source: PubChem BioAssay
Unmarked numbers belong to inactive results. Where a call stands in place of a potency, no number is given. For some assays here: Potency and affinity values are given separately. Active and inactive are the calls of the source. Unless noted, the rule behind the calls is not given here.

Columns and labels:
[1] = antimalarial activity against Dd2 strain (AID 2302;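 active = growth inhibition above 50% at the single 2 µM test dose, taken to imply half-maximal potency below 2 µM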); details: P. falciparum Dd2 in RBCs, LDH growth readout, 72 h; at 2 µM; active compounds read high
[2] = HepG2 cytotoxicity, primary screen, cytotoxicity control for P. falciparum antimalarial project, cell-based, ATP luminescence (AID 2303;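 active = inhibition above 50%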); details: HepG2 viability, 24-48 h, at 10 µM, active compounds read high
[3] = target: L-lactate dehydrogenase (Plasmodium falciparum (isolate CDC / Honduras)) (UniProt Q27743); assay: PfLDH activity inhibition – cell lysate, 3D7 strain, counter-screen for P. falciparum growth inhibition project (AID 2304); details: P. falciparum 3D7 crude extract, LDH APAD/NBT absorbance; at 2 µM; active compounds read high
Sequence of L-lactate dehydrogenase (Plasmodium falciparum (isolate CDC / Honduras)) (Q27743 whole entry, looked up): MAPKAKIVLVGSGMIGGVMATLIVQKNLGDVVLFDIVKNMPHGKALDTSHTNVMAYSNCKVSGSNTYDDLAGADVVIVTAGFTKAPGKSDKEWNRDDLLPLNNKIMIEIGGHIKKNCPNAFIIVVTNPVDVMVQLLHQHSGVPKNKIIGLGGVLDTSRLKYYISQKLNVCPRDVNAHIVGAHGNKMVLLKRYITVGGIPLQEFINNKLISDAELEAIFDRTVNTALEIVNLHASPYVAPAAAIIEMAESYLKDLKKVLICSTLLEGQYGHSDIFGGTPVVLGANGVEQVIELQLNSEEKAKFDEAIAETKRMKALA

[4] = inhibition of 3D7 malaria parasite growth – strain 3D7 (AID 2306); details: P. falciparum 3D7 erythrocytic growth, LDH absorbance, 72 h; at 2 µM; active compounds read high
[5] = target: Calcium-dependent protein kinase 1 (Plasmodium falciparum (isolate 3D7)) (UniProt P62344); assay: PfCDPK1 kinase inhibitors, biochemical, TCAMS library (AID 1159585; cut-off not given, nearly all actives have IC50 up to about 0.98 µM;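 note: inhibitors leave more ATP so luminescence rises with inhibition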); details: recombinant PfCDPK1, Kinase-Glo ATP depletion luminescence
Sequence of Calcium-dependent protein kinase 1 (Plasmodium falciparum (isolate 3D7)) (P62344 whole entry, looked up): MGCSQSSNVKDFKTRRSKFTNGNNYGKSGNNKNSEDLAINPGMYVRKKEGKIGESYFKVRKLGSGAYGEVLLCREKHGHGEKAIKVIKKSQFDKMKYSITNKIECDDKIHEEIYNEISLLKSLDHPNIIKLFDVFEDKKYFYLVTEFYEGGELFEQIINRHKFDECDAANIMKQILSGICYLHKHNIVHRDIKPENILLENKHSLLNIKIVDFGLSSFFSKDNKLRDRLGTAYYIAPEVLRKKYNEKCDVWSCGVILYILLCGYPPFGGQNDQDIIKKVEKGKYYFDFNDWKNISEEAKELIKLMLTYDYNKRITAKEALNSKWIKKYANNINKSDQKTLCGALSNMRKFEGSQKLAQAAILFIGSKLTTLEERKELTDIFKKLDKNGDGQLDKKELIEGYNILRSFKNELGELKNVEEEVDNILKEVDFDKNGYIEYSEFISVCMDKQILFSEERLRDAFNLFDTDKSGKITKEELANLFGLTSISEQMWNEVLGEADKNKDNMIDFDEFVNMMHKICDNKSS

[6] = target: Plasmodium falciparum protein kinase 6 (PK6, PF3D7_1337100) (UniProt Q8IDW1); assay: PfPK6 kinase inhibitors, biochemical, TCAMS library (AID 1159586); details: recombinant PfPK6, Kinase-Glo ATP depletion luminescence
Sequence of Plasmodium falciparum protein kinase 6 (PK6, PF3D7_1337100) (Q8IDW1 1-305): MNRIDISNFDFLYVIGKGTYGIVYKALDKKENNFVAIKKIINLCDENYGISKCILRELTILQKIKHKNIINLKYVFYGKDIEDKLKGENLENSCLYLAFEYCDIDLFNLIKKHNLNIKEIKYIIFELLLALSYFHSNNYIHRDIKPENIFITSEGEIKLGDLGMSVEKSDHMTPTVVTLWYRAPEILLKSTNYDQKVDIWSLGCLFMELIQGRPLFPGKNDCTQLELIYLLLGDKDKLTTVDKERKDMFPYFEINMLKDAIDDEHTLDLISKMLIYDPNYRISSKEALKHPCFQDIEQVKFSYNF

[7] = target: Protein kinase 7 (PK7), Plasmodium falciparum 3D7 (PF3D7_0213400) (UniProt Q7YTF7); assay: inhibition of Plasmodium PK7 catalytic activity – biochemical, TCAMS antimalarial set, Kinase-Glo luminescence (AID 1159587); details: recombinant PfPK7, Kinase-Glo ATP depletion luminescence
Sequence of Protein kinase 7 (PK7), Plasmodium falciparum 3D7 (PF3D7_0213400) (Q7YTF7 1-343): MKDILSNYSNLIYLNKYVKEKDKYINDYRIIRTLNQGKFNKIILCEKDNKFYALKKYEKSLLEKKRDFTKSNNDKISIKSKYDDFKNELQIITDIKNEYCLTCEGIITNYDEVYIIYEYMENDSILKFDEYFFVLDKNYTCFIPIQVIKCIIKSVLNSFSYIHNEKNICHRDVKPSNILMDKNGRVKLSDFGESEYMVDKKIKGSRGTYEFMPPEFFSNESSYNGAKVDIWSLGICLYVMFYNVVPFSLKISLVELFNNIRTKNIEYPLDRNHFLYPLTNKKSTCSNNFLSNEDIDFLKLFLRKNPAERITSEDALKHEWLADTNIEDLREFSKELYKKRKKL

[8] = target: Calcium-dependent protein kinase 4 (Plasmodium falciparum (isolate 3D7)) (UniProt Q8IBS5); assay: PfCDPK4 kinase inhibitors, biochemical, TCAMS library (AID 1159588; cut-off not given, nearly all actives have IC50 up to about 0.91 µM); details: recombinant PfCDPK4, Kinase-Glo ATP depletion luminescence
Sequence of Calcium-dependent protein kinase 4 (Plasmodium falciparum (isolate 3D7)) (Q8IBS5 whole entry, looked up): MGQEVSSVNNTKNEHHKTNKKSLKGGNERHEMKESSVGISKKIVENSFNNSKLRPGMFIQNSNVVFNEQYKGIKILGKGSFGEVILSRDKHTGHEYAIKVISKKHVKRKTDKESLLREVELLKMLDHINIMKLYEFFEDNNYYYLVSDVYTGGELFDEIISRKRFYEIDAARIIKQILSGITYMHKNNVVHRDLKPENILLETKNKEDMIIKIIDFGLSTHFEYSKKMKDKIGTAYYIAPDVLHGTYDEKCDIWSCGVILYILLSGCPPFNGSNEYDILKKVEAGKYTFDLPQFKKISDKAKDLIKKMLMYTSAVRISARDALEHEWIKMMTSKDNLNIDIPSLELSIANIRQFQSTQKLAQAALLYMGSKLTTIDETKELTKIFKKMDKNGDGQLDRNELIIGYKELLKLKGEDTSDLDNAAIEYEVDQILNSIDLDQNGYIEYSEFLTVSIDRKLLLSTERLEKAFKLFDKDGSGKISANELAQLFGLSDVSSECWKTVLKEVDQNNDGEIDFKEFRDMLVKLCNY

SMILES | growth inhibition [1] | inhibition [2] | inhibition [3] [%] | growth inhibition [4] | outcome [5] | outcome [6] | outcome [7] | outcome [8]
NCCCCNc1cc(-c2ccnc(Nc3cccc(Cl)c3)n2)ccn1 | 91% (active) | 46% | 1 | 94% (active) | inactive | inactive | inactive | inactive
CC(C)N(C(=O)CSc1nc2cc(Cl)ccc2c(=O)n1Cc1ccccc1)C(C)C | 97% (active) | -14% | -5 | 100% (active) | inactive | inactive | inactive | inactive
CC[C@H](C)CNC(=O)c1cncc(-c2cccc(CN(C)C3CCN(C)CC3)c2)c1 | 59% (active) | 9% | 1 | 101% (active) | inactive | inactive | inactive | inactive
CCCCC(CC)C(=O)C(NC(=O)[C@H](CSC(c1ccccc1)(c1ccccc1)c1ccccc1)NC(=O)OC(C)(C)C)C(=O)OC (stereo partly specified) | 31% | 8% | 0 | 88% (active) | inactive | inactive | inactive | inactive
Cc1noc(NC(=O)c2sc3ccccc3c2O)c1C | 50% (active) | -12% | 0 | 90% (active) | inactive | inactive | inactive | inactive
CCOC(=O)CCCCOc1c(OC)cc(Cc2cnc(N)nc2N)cc1OC | 0% | -8% | 5 | 95% (active) | inactive | inactive | inactive | inactive
COc1cc2c(cc1C(F)(F)F)N(C(=O)Nc1cc(F)cc(-c3cncnc3)c1)CC2 | 52% (active) | 15% | -5 | 97% (active) | inactive | inactive | inactive | inactive
Cc1ccc2nc(-c3cc(-c4cccc(C#N)c4)cnc3N)[nH]c2c1 | 99% (active) | 40% | 1 | 100% (active) | inactive | inactive | inactive | inactive
FC(F)(F)COc1ccc(CCNCCCCNCCc2ccc(OCC(F)(F)F)c3ccccc23)c2ccccc12 | 70% (active) | 100% (active) | 4 | 99% (active) | inactive | inactive | inactive | inactive
Nc1nc(N)c2c(ccc3nccc32)[nH]1 | -1% | 58% (active) | 8 | 88% (active) | inactive | inactive | inactive | inactive
Cc1cc(NCCc2ccccc2)nc(/N=C(\N)Nc2cccc(F)c2)n1 | -1% | -6% | -2 | 91% (active) | inactive | inactive | inactive | inactive
Cc1[nH]c(C)c(-c2ccc(OCCSc3ccncc3)cc2)c(=O)c1Br | 95% (active) | -6% | -6 | 95% (active) | inactive | inactive | inactive | inactive
CN(C)CCCOc1ccc(CCNCc2cccc(Oc3ccc(Cl)cc3)c2)cc1 | 26% | 57% (active) | -4 | 94% (active) | inactive | inactive | inactive | inactive
CC(=O)Oc1c(C2CCN(CCCCNC(=O)c3ccc(-c4ccc(C#N)cc4)cc3)CC2)ccc2c1CCCC2 | 52% (active) | 21% | 3 | 88% (active) | inactive | inactive | inactive | inactive
CCC[C@@H]([C@@H](CC1CCC(C)CC1)C(=O)N[C@@H](CO)C(=O)Nc1nccs1)N(O)C=O (stereo partly specified) | 84% (active) | 0% | -2 | 100% (active) | inactive | inactive | inactive | inactive
CCN(CCCN1CCCCC1)c1cc(C)nc(Nc2cc(Cl)cc(Cl)c2)n1 | 99% (active) | 34% | -3 | 100% (active) | inactive | inactive | inactive | inactive
CN(Cc1cccc(C#N)c1)C1CCN(c2cc(NC(=O)c3ccc(F)cc3)ccn2)CC1 | 23% | 4% | -1 | 97% (active) | inactive | inactive | inactive | inactive
CC(=O)N(C)C1CCN(Cc2cccc(-c3ccc(-c4nc5ccc(C(F)(F)F)cc5[nH]4)cc3)c2)C1 (stereo unspecified) | 94% (active) | 31% | 3 | 100% (active) | inactive | inactive | inactive | inactive
CCN(c1ccc(F)cc1)S(=O)(=O)c1cc(Br)cc2c1N(C(=O)C1CC1)CC2 | 79% (active) | -16% | 7 | 88% (active) | inactive | inactive | inactive | inactive

SMILES | growth inhibition [1] | inhibition [2] | inhibition [3] [%] | growth inhibition [4] | outcome [5] | outcome [6] | outcome [7] | outcome [8]
Nc1n[nH]c(-c2ccccc2Nc2ccnc3cc(-c4nccs4)ccc23)n1 | 94% (active) | 98% (active) | -2 | 100% (active) | inactive | inactive | inactive | inactive
O=C(/C=C/c1ccc(Cl)c(Cl)c1)NCCCCCN1CCC(NC(=S)Nc2ccc(F)cc2F)CC1 | 18% | 20% | 1 | 100% (active) | inactive | inactive | inactive | inactive
FC(F)(F)c1ccc2nc(-c3ccc(-c4ccc(CNCc5cnn(-c6ccccc6)n5)cc4)cc3)[nH]c2c1 | 76% (active) | 35% | -1 | 100% (active) | inactive | inactive | inactive | inactive
COc1ccc(Nc2ccnc3cc(Cl)ccc23)cc1OC | 91% (active) | 36% | 3 | 104% (active) | inactive | inactive | inactive | inactive
Cc1ccc(-c2nc(N3CCN(C(=O)c4ccco4)CC3)c3ccc(Cl)cc3n2)cc1 | 78% (active) | 17% | 3 | 90% (active) | inactive | inactive | inactive | inactive
O=S(=O)(NCCN1CCCC1)c1ccc(-c2ccc(CN3Cc4ccccc4C3)cc2)s1 | 18% | 19% | 5 | 89% (active) | inactive | inactive | inactive | inactive
COc1ccc(C=NNc2cc(C)nc3ccccc23)c(OC)c1 | 94% (active) | 24% | -2 | 101% (active) | inactive | inactive | inactive | inactive
FC(F)(F)COc1ccc2ccccc2c1CNCCCCCCNCc1c(OCC(F)(F)F)ccc2ccccc12 | 95% (active) | 99% (active) | 2 | 101% (active) | inactive | inactive | inactive | inactive
c1cncc(-c2cc(N3CCCCC3)nc(-c3ccncc3)n2)c1 | 46% | 18% | 2 | 99% (active) | inactive | inactive | inactive | inactive
Cc1ccc(C)c2sc(N(CCCn3ccnc3)C(=O)c3ccco3)nc12 | 63% (active) | 28% | 0 | 96% (active) | inactive | inactive | inactive | inactive
CS(=O)(=O)c1cccc2sc(N3CCN(C(=O)c4ccc([N+](=O)[O-])o4)CC3)nc12 | 61% (active) | -26% | -4 | 84% (active) | inactive | inactive | inactive | inactive
Cc1cc(C=C(P(=O)(OC(C)C)OC(C)C)P(=O)(OC(C)C)OC(C)C)c2ccccc2c1O | 54% (active) | 15% | -6 | 85% (active) | inactive | inactive | inactive | inactive
NC(N)=NN=CC(=O)Nc1ccc(Cl)cc1 | 2% | 5% | -1 | 101% (active) | inactive | inactive | inactive | inactive
O=C(Cn1c(CCc2cccc(F)c2F)cc(=O)c2ccccc21)N(CCN1CCCCC1)Cc1ccc(-c2ccc(C(F)(F)F)cc2)cc1 | 59% (active) | 9% | -6 | 101% (active) | inactive | inactive | inactive | inactive
NS(=O)(=O)c1cccc(-c2ccc3ncc(N4CCOCC4)nc3c2)c1 | 74% (active) | 17% | -4 | 96% (active) | inactive | inactive | inactive | inactive
CC(C)C[C@@H](NC(=O)NC1CCC(CCN2[C@@H]3CC[C@H]2CC(OC(=O)C(CO)c2ccccc2)C3)CC1)C(O)(c1ccccc1)c1ccccc1 (stereo partly specified) | 71% (active) | 21% | -6 | 95% (active) | inactive | inactive | inactive | inactive
COc1ccc(OCC(=O)Nc2nc(-c3ccc(OC)cc3)c(C)s2)cc1 | 87% (active) | -3% | -6 | 100% (active) | inactive | inactive | inactive | inactive
COc1ccc2cc(CNCCCCCCNCc3ccc4cc(OC)ccc4c3)ccc2c1 | 92% (active) | 100% (active) | -6 | 100% (active) | inactive | inactive | inactive | inactive
